Measurements from PubChem BioAssay (EPA / NIEHS).
Activity calls are given as the source filed them. How the source made its calls: active means hit-call score of the fitted dose curve at least 0.9, where 1 is the maximum; inactive means score below 0.9.

Assay: ATG_BRE_CIS: Attagene CIS-FACTORIAL HepG2 Assay for human Bone Morphogenetic Protein (BMP) Response Element (BRE) (AID 2282933)
Conditions: HepG2 BMP response element reporter, Attagene transcription factor profiling; actives raise or lower the signal
Method: ATG_CIS is a cell-based, multiplexed-readout assay that uses HepG2, a human liver cell line, with measurements taken at 24 hours after chemical dosing in a 24-well plate.ATG_BRE_CIS is one of 52 assay component(s) measured or calculated from the ATG_CIS assay. It is designed to make measurements of mRNA induction, a form of inducible reporter, as detected with fluorescence intensity signals by Reverse transcription polymerase chain reaction (RT-PCR) and Capillary electrophoresis technology.Data from the assay component ATG_BRE_CIS was analyzed into 1 assay endpoint. This assay endpoint, ATG_BRE_CIS, was analyzed with bidirectional fitting relative to DMSO as the negative control and baseline of activity. Using a type of inducible reporter, measures of mRNA for gain or loss-of-signal activity can be used to understand the reporter gene at the transcription factor-level as they relate to the gene SMAD1. Furthermore, this assay endpoint can be referred to as a primary readout, because this assay has produced multiple assay endpoints where this one serves a reporter gene function. To generalize the intended target to other relatable targets, this assay endpoint is annotated to the dna binding intended target family, where the subfamily is Smad protein.
Human liver HepG2 cells are transiently transfected with multiple reporter transcription units (MRTUs) in 6-well plates using FuGene 6 reagent (Roche; 3 ml FuGene/1 mg DNA). The MRTU constructs are regulated by a cis-regulating element (promoter). […] A major difference between the CIS and TRANS system is that in CIS activities of endogenous TFs are measured, whereas the TRANS assay evaluates changes in activities of exogenous, chimeric NR-Gal4 proteins. […] At the end of 24 hour incubation, total RNA was isolated using TriZol reagent (Invitrogen). The isolated RNA is then reverse-transcribed using oligo(dT) primer and Mo-MLV reverse transcriptase (Invitrogen) with DNAse I (Ambion) treatment for 30 min. The one-tenth of the produced cDNA was amplified by PCR using Taq DNA polymerase (Invitrogen) and two reporter sequence-specific primers. The PCR products were fluorescently labeled by primer extension with 6-arboxyfluorescein (6-FAM) 5'-labeled reporter sequence-specific primer (2 min at 95 C, 20 s at 68 C and 10 min at 72 C) and these products were digested with 5U of HpaI (New England Biolabs) for 2h at 37 C. The fragments were purified using Qiaquick PCR columns (Qiagen), analyzed on an ABI 3130xL genetic analyzer (Applied Biosystems) with peak positions identified by using a set of X-rhodamine (ROX)-labeled MapMarker1000 molecular weight standards (BioVentures). The raw capillary electrophoresis data was processed using Attagraph software (Attagene).

outcome, inactive:
O=C(O)CCCCCCCCC(=O)O
CCOC(=O)CC(C)O (stereo not given)
ON=C1CCCCC1
CCCCCCCCCCCCS(=O)(=O)Cl
CC(C)(N=C=O)c1cccc(C(C)(C)N=C=O)c1
CN(C)c1cccc(O)c1
NC(=S)NNC(N)=S
OCc1cccc(Oc2ccccc2)c1
COCCc1ccc(OCC(O)CNC(C)C)cc1 (stereo not given)
C#CC(C)N(C)C(=O)Nc1ccc(Cl)cc1 (stereo not given)
O=P(O)(O)O
Nc1ccc(N)c2c1C(=O)c1ccccc1C2=O
Cc1ccc(N)c(S(=O)(=O)O)c1
O=C1OC[C@H](Cc2cccc(O)c2)[C@H]1Cc1cccc(O)c1
c1ccc(CCc2ccccc2)cc1
CCC(C)=O
CSc1c(Cl)c(Cl)c(Cl)c(Cl)c1Cl
OCC#CCO
Nc1ccc2cc(S(=O)(=O)O)cc(O)c2c1N=Nc1ccccc1C(F)(F)F
COC(=O)c1ccc([N+](=O)[O-])cc1
O=CN1CCOCC1
FC(F)(F)COCC(F)(F)F
COc1ccccc1N=Nc1c(S(=O)(=O)O)cc2cc(S(=O)(=O)O)cc(NC(C)=O)c2c1O
OC[C@H]1O[C@@H](Oc2ccc(O)cc2)[C@H](O)[C@@H](O)[C@@H]1O
O=C(O)CNc1ccccc1
CC(C)CCCCCCc1ccc(OCCOCCO)cc1
CC/C=C\CCOC(=O)CC
O=[N+]([O-])c1cccc(Cl)c1
CCc1ccc(O)cc1
COC(=O)C=C(C)CCC=C(C)C
CCCCCCC(O)CCCCCCCCCCC(=O)O (stereo not given)
OC[C@H]1O[C@@H]2O[C@H]3[C@H](O)[C@@H](O)[C@@H](O[C@H]4[C@H](O)[C@@H](O)[C@@H](O[C@H]5[C@H](O)[C@@H](O)[C@@H](O[C@H]6[C@H](O)[C@@H](O)[C@@H](O[C@H]7[C@H](O)[C@@H](O)[C@@H](O[C@H]8[C@H](O)[C@@H](O)[C@@H](O[C@H]9[C@H](O)[C@@H](O)[C@@H](O[C@H]1[C@H](O)[C@H]2O)O[C@@H]9CO)O[C@@H]8CO)O[C@@H]7CO)O[C@@H]6CO)O[C@@H]5CO)O[C@@H]4CO)O[C@@H]3CO
C=C1C[C@]23C[C@@]1(O)CC[C@H]2[C@@]12C=C[C@H](O)[C@@](C)(C(=O)O1)[C@H]2[C@@H]3C(=O)O
CC(=O)OCCCc1ccccc1
Cc1cc(CCC(=O)OCCOCCOCCOC(=O)CCc2cc(C)c(O)c(C(C)(C)C)c2)cc(C(C)(C)C)c1O
CCC1CCCCC1
COCCOCCOCCO
CCOc1ccc(NC(=O)CC(C)=O)cc1
CCCCCCCCCC(=O)OC

AC50, active:
Oc1ccc2cc(SSc3ccc4cc(O)ccc4c3)ccc2c1 57 µM
